Screening results (PubChem BioAssay)
Rows were chosen to be rich in hits. Some 7.3% of all compounds tested hit in one or more screens of this group.
IP6K1 inh = Primary qHTS assay for small molecule inhibitors of Inositol hexaphosphate kinase 1 (IP6K1). IP6K1 kinase, ADP-Glo luminescence, 2 h; stronger effect = lower value. activity change, % (series mostly up to about 58 µM). 140,000 tested, 0.81% active; in the data active means activity change below about -25%
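ADP-Glo luminescence measures ADP made by human IP6K1 during a 2 h RT reaction with ATP/IP6 (mix at 1.3 mM/130 uM); top library doses 57.5 and 19.1 uM final.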
SNCA expr inh = Primary qHTS assay for inhibitors of alpha-synuclein gene (SNCA) expression. Potency, µM (series often up to 57.2 µM), inactives show at the highest dose activity change, negative = inhibition, most hits filed as inhibitors. AID 1671194, 2021. 140,000 tested, 0.17% active. HEK-293 SNCA-luciferase knock-in, luminescence, 24 h;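 further: potency means the concentration at half of the fitted maximal effect; plate controls were DMSO cells for no effect and cell-free wells for full effect; nearly all actives have a fitted effect of over 45% in size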
HEK293 viab = GF-AFC viability counterscreen for inhibitors of alpha-synuclein gene (SNCA) expression; HEK-293-SNCA-luc viability, GF-AFC fluorescence, 24 h; Potency, µM (titrated, usually from 57.1 µM), for the others: at the highest dose activity change, negative = cytotoxicity, most hits filed as cytotoxic; 150,000 tested, 0.12% active; AID 1671193, 2021;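 further: potency means the concentration at half of the fitted maximal effect; 0% = DMSO-treated cells and -100% = medium-only wells without cells; nearly all actives have a fitted effect of over 30% in size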
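Cytotoxicity counterscreen: after 24 h compound treatment of genome-edited SNCA-luciferase HEK-293 cells, live-cell protease substrate GF-AFC read by fluorescence after 30 min; activity scaled between DMSO (0%) and medium-only (-100%), curves Hill-fitted.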
HEK cytotox = Cytotoxic Profiling in HEK 293 Cell Line of Diverse Libraries Using Quantitative High-Throughput Screening; HEK 293 viability, ATP luminescence (CellTiter-Glo), 48-72 h; Potency, µM (titrated, usually from 115 µM), for the others: top-dose activity change, negative = cytotoxicity, usual class: inhibitors; 94,000 tested, 6.6% active; AID 1345083, 2018; further: potency means the concentration at half of the fitted maximal effect; nearly all actives have a fitted effect of over 60% in size
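Cytotoxicity was scored by loss of ATP-coupled luminescence (CellTiter-Glo) in HEK 293 cells. Compound treatment ran 48 or 72 hr at 37 degree Celsius, 5% CO2, 95% humidity.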
3T3 cytotox = Cytotoxic Profiling in NIH 3T3 Cell Line of Diverse Libraries Using Quantitative High-Throughput Screening. AID 1345082, 2018. Potency, µM (doses to about 96.7 µM), without a hit: top-dose activity change, negative = cytotoxicity, actives largely listed as inhibitors. 94,000 tested, 4.3% active. NIH 3T3 viability, CellTiter-Glo ATP luminescence, 48-72 h; further: potency means the concentration at half of the fitted maximal effect; nearly all actives have a fitted effect of over 55% in size
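First NIH 3T3 cells are plated at 400 cells/well; next compound is pinned in; then plates incubate 48 or 72 hr at 37 °C; finally CellTiter-Glo is added and luminescence read after 10 min.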
FLuc inh = Firefly luciferase inhibition profiling of diverse chemical library using quantitative high-throughput screening. Luciferin 4-monooxygenase (Photinus pyralis), P08659. Potency, µM (doses to about 115 µM), usual class: inhibitors. AID 1347043, 2019. purified P. pyralis luciferase, luminescence, biochemical. 76,000 tested, 2.5% active; further: potency means the concentration at half of the fitted maximal effect; nearly all actives have a fitted effect of over 65% in size
Target sequence (P08659 whole entry, looked up): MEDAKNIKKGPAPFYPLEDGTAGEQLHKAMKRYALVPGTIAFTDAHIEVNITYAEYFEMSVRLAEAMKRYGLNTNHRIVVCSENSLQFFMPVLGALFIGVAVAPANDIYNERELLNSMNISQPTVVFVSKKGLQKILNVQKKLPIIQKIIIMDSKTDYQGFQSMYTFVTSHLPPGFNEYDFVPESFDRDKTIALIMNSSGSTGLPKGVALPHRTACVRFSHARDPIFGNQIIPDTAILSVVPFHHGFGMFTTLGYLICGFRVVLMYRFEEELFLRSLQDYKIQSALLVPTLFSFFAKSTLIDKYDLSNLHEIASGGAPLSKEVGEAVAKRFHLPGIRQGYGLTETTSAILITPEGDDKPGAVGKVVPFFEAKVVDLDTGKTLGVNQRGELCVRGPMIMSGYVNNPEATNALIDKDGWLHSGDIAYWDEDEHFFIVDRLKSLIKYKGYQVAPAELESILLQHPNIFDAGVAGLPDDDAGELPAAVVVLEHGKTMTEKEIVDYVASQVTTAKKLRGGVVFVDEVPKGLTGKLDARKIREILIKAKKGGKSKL
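Purified 10nM P. pyralis luciferase with 10uM D-luciferin and 10uM ATP in 50mM Tris acetate pH 7.5, 10mM Mg acetate, 0.01% Tween-20, 0.05% BSA. qHTS titration; luminescence read by CCD imager.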
* = called active by the depositor; i = inactive; ? = inconclusive; / = no result given; [ ] = remark or other dose. Unless noted, the call rests on the fitted dose curve; in most records, active means well fitted curve in the direction sought with a large enough effect; inconclusive means small, poorly fitted or top-dose-only effect, or another doubt; inactive means no such curve, though single readings can be large; an effect the other way counts as inactive or inconclusive. Unless noted, on the % scale 0 is the no-effect control and ±100 the full control effect.

SMILES | IP6K1 inh | SNCA expr inh | HEK293 viab | HEK cytotox | 3T3 cytotox | FLuc inh
CCN(CC)c1cc(C)c2cc(NC(=O)c3cccc(OC)c3OC)ccc2n1 | 35.7 | 9.5% | -14.9% | / | / | /
Cc1ccc(OCCC2CCN(C(=O)CCCC(=O)n3nc(C)c4ccccc43)C2)cc1 (centres undefined) | -8.0 | ? | -21.1% | 39.8µM* | ? | i
COc1ccc(CC(=O)N2CCC3(CC2)CC(c2cccc(C(F)(F)F)c2)=NO3)cc1 | -1.8 | / | / | 39.8µM* | ? | /
O=C(NCc1ccccc1Cl)C1CCCN(Cc2cccc(-c3ccc(F)cc3F)c2)C1 (centres undefined) | -8.2 | -3.6% | -17.9% | 44.7µM* | ? | /
CCOC(=O)CN(C(=O)CC1CCCC1)[C@H]1C[C@H]2CCOC[C@H]2C1 | -7.7 | / | / | -4.0% | ? | /
O=C(c1cc2ccccc2[nH]1)N1CCC(c2noc(C3CC3)n2)C1 (centres undefined) | 3.9 | 80.7% | -1.1% | ? | ? | 28.2µM*
Cc1nn(-c2ccc(C(C)C)cc2)c(C)c1[C@@H]1C=C[C@@H](NC(=S)NC2CCCCC2)C1 | -2.3 | 37.2% | -13.9% | ? | ? | 10µM*
Cc1cccc(-c2cccc(CN3CCC(NC(=O)Cc4ccccn4)CC3)c2)c1 | -1.4 | 1.0% | 4.0% | ? | 44.7µM* | /
O=C(NCc1cccc(Cl)c1)c1cn2cc(-c3ccc(C(F)(F)F)cc3)sc2n1 | 17.2 | -16.5% | 2.4% | 44.7µM* | 22.4µM* | /
O=C(Cc1ccc(F)cc1)N1CCC[C@H]1c1nc(-c2ccccc2)no1 | 0.0 | 2.5% | -2.8% | ? | ? | i
O=[S+]([O-])(Nc1ccccc1)c1ccc2c(c1)OCCN(Cc1ccccn1)C2 | -2.2 | -1.5%[87.6 µM] | -2.9%[87.6 µM] | 70.8µM* | ? | i
O=C(c1ccc(F)c(F)c1)N1CCC(n2cc(-c3nc(-c4ccccc4)no3)nn2)C1 (centres undefined) | -10.8 | 13.2% | -18.6% | 39.8µM* | ? | ?
O=C(NCC(F)(F)F)C1CCCN(Cc2cccc(-c3ccc(F)cc3F)c2)C1 (centres undefined) | 0.3 | -15.3% | 1.6% | ? | ? | /
Cc1nc(CCNS(=O)(=O)c2cccs2)no1 | 16.0 | 5.5% | 5.7% | 3.7% | -12.4% | i
CCCCCC(=O)Nc1nc2c(s1)C[C@@H]1[C@](C)(CO)[C@H](O)CC[C@@]1(C)[C@@H]2CC(=O)N[C@H](C)c1ccccc1 | -1.7 | 1.6% | -20.1% | 39.8µM* | ? | i
O=C(c1nnc(CN2CCN(c3ccccn3)CC2)n1Cc1ccccc1)N1CCC[C@@H]1c1ccc(Br)cc1 | -17.7 | ? | -13.8% | 44.7µM* | ? | i
COc1ccc(Nc2ccnc(N3CCC(NC(=O)c4ccccc4OC)CC3)n2)cc1 | 8.4 | 5.7% | 1.2%[12.5 µM] | 50.1µM* | ? | /
O=C1NC2(CCN(CC3CCCCC3)C2)Oc2ccccc21 (centres undefined) | 26.3 | 30.8%[87.6 µM] | ? | 63.1µM* | ? | i
CCCNC(=O)c1ccc(S(=O)(=O)NCC2(O)CCCNC2)cc1 (centres undefined) | -16.7 | -9.7% | 3.3% | -2.2% | -6.6% | i
O=C(Nc1cccc(C(F)(F)F)c1)N[C@H]1CO[C@H]2[C@@H]1OC[C@H]2O | 1.3 | -0.3%[87.6 µM] | -9.6%[87.6 µM] | -7.2%[172 µM] | 4.1%[174 µM] | i
Cc1cc(C)n(CCC(=O)N2CCC3(CC2)CC(OCC2CC2)CCO3)n1 (centres undefined) | -16.3 | -15.7% | 6.6%[12.5 µM] | 13.3% | -15.4% | i
CN(Cc1ccccc1)Cc1nnc(C(=O)N2CCC[C@@H]2c2ccc(Br)cc2)n1Cc1ccccc1 | -2.6 | ? | -13.9% | 31.6µM* | 17.8µM* | i
Cc1nn(C(=O)CCCC(=O)N2CCC(Cc3nncn3-c3ccccc3)CC2)c2ccccc12 | 6.4 | 3.1% | 4.5% | -10.0% | -4.4% | i
CSc1ccc(-c2cccc(C(=O)NCC(=O)NCc3cccc(C(F)(F)F)c3)c2)cc1 | -12.2 | -1.1% | -12.4% | 39.8µM* | ? | /
Cc1cn2nc(C(=O)Nc3ccc4c(c3)OCCO4)cc2c(N2CCSCC2)n1 | 12.3 | -12.0% | -6.0% | ? | -15.5% | 11.2µM*
SMILES | IP6K1 inh | SNCA expr inh | HEK293 viab | HEK cytotox | 3T3 cytotox | FLuc inh
COCc1nnc2n1CCC(NC(=O)COc1ccc(F)cc1)CC2 (centres undefined) | -14.2 | 1.5% | 7.6% | i | i | i
COc1ncc(CN2CCc3c(n(CCOc4ccccc4)n(-c4ccccc4)c3=O)C2)cn1 | -9.1 | 15.1% | 6.9% | i | ? | i
CCOc1ccc(NC(=O)CC2CCCN(c3cnn(CC4CC4)c(=O)c3)C2)cc1 (centres undefined) | 18.5 | 0.9% | -1.4% | ? | -28.8% | i
O=C1N[C@@H]2CCN(C(=O)c3ccc(-c4ccccc4)cc3)[C@@H]2C(=O)N1Cc1ccccc1 | -7.0 | 3.4%[87.6 µM] | 2.6%[87.6 µM] | ? | 112µM* | ?
CCOC(=O)[C@H]1[C@@H](O)C(=O)N(Cc2ccccc2)C12CCN(C(=O)c1cccs1)CC2 | 2.9 | / | / | -10.4% | ? | /
CCc1cccc2c(C(CC(=O)NCCc3ccc(OC)c(OC)c3)c3ccccc3OC)c[nH]c12 (centres undefined) | 19.9 | ? | -2.7% | 35.5µM* | ? | i
CC(=O)NC1(C)CN(Cc2ccc(-c3cccc(C(F)(F)F)c3)s2)C1 | -1.8 | 146.6%[87.6 µM] | -9.5%[87.6 µM] | 63.1µM* | 44.7µM* | 12.6µM*
O=C(Nc1ccccc1)c1cnc2n1CCN(Cc1ccc3[nH]ccc3c1)CC2 | -7.2 | -24.4%[87.6 µM] | -8.9%[87.6 µM] | 100µM* | 89.1µM* | i
O=C(Cc1cn2ccsc2n1)NC1CC(c2nnc(CO)n2C2CC2)C1 (centres undefined) | 4.3 | -7.2% | -16.1% | -3.9% | 4.9% | i
COc1ccc(OC)c(NC(=O)CSC2=Nc3ccccc3C3=NC(CC(=O)NCc4ccco4)C(=O)N23)c1 (centres undefined) | -25.3* | -26.7% | 2.3% | / | / | /
FC(F)(F)c1ccc(O[C@H]2COCCN(c3nc4ccccc4o3)C2)nc1 | 2.0 | 3.4%[87.6 µM] | -0.9%[87.6 µM] | 100µM* | ? | i
COCCn1c(=O)c2c(n1Cc1ccccc1)CN(C(=O)COc1ccccc1)CC2 | -2.5 | -24.8%[87.6 µM] | 3.8%[87.6 µM] | i | 22.4µM* | i
Cc1noc(C)c1Cc1ccc(C(=O)N2CCC(C)(c3noc(-c4cccnc4)n3)CC2)o1 | 3.3 | -14.6% | -8.3% | ? | 31.6µM* | i
CC(=O)Nc1ccc(CN2CCN3C(=O)N(Cc4ccc(C)cc4)C[C@H]3C2)cc1 | 4.8 | ? | 2.0%[87.6 µM] | 79.4µM* | -6.3%[174 µM] | i
